Consider 29 compounds from PubChem BioAssay AID743320 (Broad Institute, 2014).

Measured potencies and affinities stand elsewhere. A number with no mark means an inactive call. Activity calls are given as the source filed them.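 Rule for the calls: active = signal drop whose fitted half-maximal potency is at most twice the top valid dose tested; inconclusive = flat curve inhibiting 30 to 70 percent, or a poor fit; inactive = the rest.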

Sequence of Endoplasmic reticulum aminopeptidase 2 (Homo sapiens) (Q6P179 whole entry, looked up): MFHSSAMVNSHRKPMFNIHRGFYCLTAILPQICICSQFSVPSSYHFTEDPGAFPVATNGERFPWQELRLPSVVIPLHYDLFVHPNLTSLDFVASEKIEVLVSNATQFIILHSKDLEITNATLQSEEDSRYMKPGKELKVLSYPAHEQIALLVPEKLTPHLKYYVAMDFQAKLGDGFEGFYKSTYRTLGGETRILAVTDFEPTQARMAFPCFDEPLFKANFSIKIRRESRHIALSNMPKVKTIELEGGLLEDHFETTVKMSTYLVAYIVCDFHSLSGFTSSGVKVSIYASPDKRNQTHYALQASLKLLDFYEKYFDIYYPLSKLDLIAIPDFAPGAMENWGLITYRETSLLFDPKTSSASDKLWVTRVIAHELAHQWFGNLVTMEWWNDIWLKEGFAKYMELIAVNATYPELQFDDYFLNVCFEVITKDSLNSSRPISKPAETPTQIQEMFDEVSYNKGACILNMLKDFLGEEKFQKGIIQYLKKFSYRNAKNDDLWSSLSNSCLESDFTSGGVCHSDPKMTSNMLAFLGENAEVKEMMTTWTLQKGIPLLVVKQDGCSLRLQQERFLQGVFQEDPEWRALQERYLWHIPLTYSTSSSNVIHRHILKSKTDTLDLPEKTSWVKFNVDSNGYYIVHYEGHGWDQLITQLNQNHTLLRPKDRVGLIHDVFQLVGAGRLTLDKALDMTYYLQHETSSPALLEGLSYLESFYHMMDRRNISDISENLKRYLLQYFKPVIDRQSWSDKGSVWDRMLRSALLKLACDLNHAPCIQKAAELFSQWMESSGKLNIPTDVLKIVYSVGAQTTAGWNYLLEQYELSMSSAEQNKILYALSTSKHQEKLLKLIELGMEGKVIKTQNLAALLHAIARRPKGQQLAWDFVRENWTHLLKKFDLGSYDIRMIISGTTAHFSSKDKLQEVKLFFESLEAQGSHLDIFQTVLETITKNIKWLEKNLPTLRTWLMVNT

The experiment has as its target Endoplasmic reticulum aminopeptidase 2 (Homo sapiens) (UniProt Q6P179). Put plainly: inhibition of ERAP2 arginine-AMC cleavage – biochemical, fluorescence plate reader, cherry-picked, set 2, selectivity assay for selective ERAP1 modulator project, dose response (AID 743320). The settings on record: recombinant ERAP2, Arg-AMC fluorescence, 1 h; series mostly up to 11 µM.
`NC(=NCCc1c[nH]c2ccccc12)NS(=O)(=O)c1cc(F)ccc1F`: the outcome was inactive.

With `C[C@H]1CN([C@@H](C)CO)C(=O)c2cccc(NC(=O)Nc3ccc(C(F)(F)F)cc3)c2O[C@@H]1CN(C)CC1CC1`, the result was inactive.

As for `C[C@@H]1CCCCO[C@@H](CN(C)C(=O)CCC(F)(F)F)[C@@H](C)CN([C@@H](C)CO)C(=O)c2cc(NS(=O)(=O)c3ccccc3)ccc2O1`, the activity change, negative = inhibition was 14.4% [at 2.6 µM].

Take `Cc1c(O)ccc2c(CN3CCN(Cc4ccccc4)CC3)cc(=O)oc12`: the result was inactive.

Consider `CCC(=O)N(C)C[C@H]1Oc2ncc(C#Cc3ccncc3)cc2C(=O)N([C@H](C)CO)C[C@H]1C`, for which the result was inactive.

Turning to `CC(=O)N1CCN(C(=O)C2(NC(=O)Nc3ccc(C)cc3)CCCCC2)CC1`, the outcome was inactive.

Turning to `C[C@@H]1CCCCO[C@H](CN(C)C)[C@H](C)CN([C@H](C)CO)C(=O)c2cc(NS(=O)(=O)c3ccc(Cl)cc3)ccc2O1`, the outcome was inactive.

Turning to `C[C@H](CO)N1C[C@H](C)[C@H](CN(C)CC2CCCCC2)Oc2c(NC(=O)Nc3ccc4c(c3)OCO4)cccc2C1=O`, the outcome was inactive.

Regarding `Cc1ccc2nc3c(cc(C(=O)NCc4ccccc4)c(=N)n3CCCn3ccnc3)c(=O)n2c1`, the result was inactive.

In the case of `Cc1noc(C)c1S(=O)(=O)Nc1ccc2c(c1)C(=O)N([C@H](C)CO)C[C@H](C)[C@H](CN(C)Cc1ccc3c(c1)OCO3)OCCCC[C@@H](C)O2`, the result was inactive.

For the compound `Cc1noc(C)c1NC(=O)N(C)C[C@@H]1Oc2c(NC(=O)Nc3ccc(F)cc3)cccc2C(=O)N([C@H](C)CO)C[C@@H]1C`, the result was inactive.

As to `C[C@@H]1CCCCO[C@@H](CN(C)CC2CC2)[C@@H](C)CN([C@H](C)CO)C(=O)c2cc(NS(=O)(=O)c3ccc(Cl)cc3)ccc2O1`, the outcome was inactive.

In the case of `C[C@@H]1CN([C@H](C)CO)C(=O)c2cccc(NC(=O)Nc3ccccc3)c2O[C@@H]1CN(C)Cc1ccc(C(=O)O)cc1`, the result was inactive.

With `C[C@@H]1CCCCO[C@@H](CN(C)C)[C@H](C)CN([C@@H](C)CO)C(=O)c2cc(NC(=O)Nc3ccc(C(F)(F)F)cc3)ccc2O1`, the outcome was inactive.

Take `COc1ccc(CN(C)C[C@@H]2OCCCC[C@@H](C)Oc3ccc(NS(=O)(=O)c4c(C)noc4C)cc3C(=O)N([C@@H](C)CO)C[C@@H]2C)cc1`: the outcome was inactive.

Regarding `C[C@@H]1CCCCO[C@@H](CN(C)Cc2ccc(C(=O)O)cc2)[C@H](C)CN([C@@H](C)CO)C(=O)c2cc(NS(=O)(=O)c3ccc(Cl)cc3)ccc2O1`, the result was inactive.

Turning to `COc1ccc(NC(=O)Nc2cccc3c2O[C@H](CN(C)Cc2ccc(C(=O)O)cc2)[C@H](C)CN([C@H](C)CO)C3=O)cc1`, the result was inactive.

Turning to `C[C@H](CO)N1C[C@H](C)[C@H](CN(C)Cc2ccncc2)Oc2c(NC(=O)Nc3ccc(C(F)(F)F)cc3)cccc2C1=O`, the outcome was inactive.

Consider `CCCN(C)C[C@@H]1OCCCC[C@@H](C)Oc2ccc(NS(=O)(=O)c3ccc(C)cc3)cc2C(=O)N([C@H](C)CO)C[C@@H]1C`, for which the outcome was inactive.

On to `C[C@@H]1CCCCO[C@@H](CN(C)Cc2ccccc2)[C@H](C)CN([C@H](C)CO)C(=O)c2cc(NS(=O)(=O)c3cccs3)ccc2O1`, for which the outcome was inactive.

On to `CCCCc1cc(=O)oc2cc(O)ccc12`, for which the result was inactive.

With `CCCN(C)C[C@@H]1OCCCC[C@H](C)Oc2ccc(NC(=O)Nc3ccc(F)cc3)cc2C(=O)N([C@H](C)CO)C[C@@H]1C`, the outcome was inactive.

As for `Cc1ccc(-c2cc(C(=O)N3CCCC3)c3ccccc3n2)s1`, the result was inactive.

Consider `CO[C@@H]1CN(C)C(=O)c2ccc(NC(=O)Nc3cccc(Cl)c3)cc2OC[C@@H](C)NC[C@H]1C`, for which the outcome was inactive.

As for `Cc1noc(C)c1NC(=O)Nc1ccc2c(c1)C(=O)N([C@H](C)CO)C[C@@H](C)[C@@H](CN(C)Cc1ccc(C(F)(F)F)cc1)OCCCC[C@@H](C)O2`, the result was inactive.

Consider `CCn1cc(CN2CCCC(C(=O)Nc3ccc(-c4nc5ccccc5[nH]4)cc3)C2)c(C)n1` (centres undefined), for which the result was inactive.

With `C[C@@H]1CCCCO[C@@H](CN(C)Cc2ccc(C(=O)O)cc2)[C@@H](C)CN([C@H](C)CO)C(=O)c2cc(NC(=O)Nc3cccc4ccccc34)ccc2O1`, the result was inactive.

For `COc1ccc(CN(C)C[C@@H]2OCCCC[C@@H](C)Oc3ccc(NS(=O)(=O)c4cccs4)cc3C(=O)N([C@H](C)CO)C[C@@H]2C)cc1`, the result was inactive.

Regarding `C[C@@H]1CN([C@H](C)CO)C(=O)c2cc(NC(=O)Nc3ccc(F)cc3)ccc2O[C@H]1CN(C)Cc1ccc(C(=O)O)cc1`, the outcome was inactive.
